Data: PubChem BioAssay (NCI)
About 79,000 compounds went through this panel and 15% of them were active in at least one assay; those are over-represented in the sample as a whole. A number with no mark means an inactive call. Activity calls are given as the source filed them. Rule as the data show it: active = growth inhibition above about 70%; inactive = the rest.

Experiments:
[1] = NCI Yeast Anticancer Drug Screen. Data for the rad50 strain (AID 155);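 also: 0% = growth of vehicle-only cultures of the same strain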; details: S. cerevisiae rad50 strain growth inhibition, active compounds read high
How it was run: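 Growth of the mutant yeast was measured after compound exposure and referenced to vehicle-treated cultures.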

[2] = NCI Yeast Anticancer Drug Screen. Data for the mec2-1 strain (AID 157); details: S. cerevisiae mec2-1 strain, active compounds read high
How it was run: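 Compounds were applied to mec2-1 yeast cells. Their growth was then compared with that of vehicle-treated cultures to give growth inhibition.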

[3] = NCI Yeast Anticancer Drug Screen. Data for the sgs1 mgt1 strain (AID 161);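 also: 0% = growth of cultures given vehicle only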; details: S. cerevisiae sgs1 mgt1 strain, active compounds read high
How it was run: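 Growth of a repair-deficient yeast mutant was monitored after compound treatment and expressed as inhibition relative to vehicle-treated cultures.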

[4] = NCI Yeast Anticancer Drug Screen. Data for the cln2 rad14 strain (AID 165);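 also: 0% = growth equal to vehicle treated cultures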; details: S. cerevisiae cln2 rad14 strain, active compounds read high
How it was run: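 Strain: cln2 rad14 yeast, altered in cell cycle control and DNA damage repair. Read-out: growth inhibition vs vehicle.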

[5] = NCI Yeast Anticancer Drug Screen. Data for the bub3 strain (AID 167); details: S. cerevisiae bub3 mutant strain, active compounds read high
How it was run: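 Whole-cell yeast assay. The mutant strain was incubated with compounds, and growth inhibition was determined by comparison with vehicle-treated cells.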

[6] = NCI Yeast Anticancer Drug Screen. Data for the mlh1 rad18 strain (AID 175); details: S. cerevisiae mlh1 rad18 strain growth inhibition, active compounds read high
How it was run: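 A repair-deficient yeast strain is exposed to test compound, and growth is scored relative to vehicle-treated controls.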

[7] = at 5.0 µM (retest, dose inferred, filed as 0.5)
[8] = at 50.0 µM (retest, dose inferred, filed as 5.0)

| SMILES | growth inhibition [1, 7] | growth inhibition [1, 8] | growth inhibition ([1]; at 50.0 µM) | growth inhibition [2, 7] | growth inhibition [2, 8] | growth inhibition ([2]; at 50.0 µM) | growth inhibition [3, 7] | growth inhibition [3, 8] | growth inhibition ([3]; at 50.0 µM) | growth inhibition [4, 7] | growth inhibition [4, 8] | growth inhibition ([4]; at 50.0 µM) | growth inhibition [5, 7] | growth inhibition [5, 8] | growth inhibition ([5]; at 50.0 µM) | growth inhibition [6, 7] | growth inhibition [6, 8] | growth inhibition ([6]; at 50.0 µM) |
| --- | --- | --- | --- | --- | --- | --- | --- | --- | --- | --- | --- | --- | --- | --- | --- | --- | --- | --- |
| C#Cc1cccc(N=Cc2cc(Cl)cc(Cl)c2O)c1 | 13% | 90% (active) | 94.6% (active) | 8% | 90% (active) | 94.3% (active) | 20% | 97% (active) | 97.8% (active) | -1% | 91% (active) | 62.4% | -1% | 80% (active) | 89.9% (active) | 20% | 98% (active) | 97.2% (active) |
| COc1ccc(/C=C2\CN(C)C/C(=C\c3ccc(OC)cc3)C2=O)cc1 | 22% | 75% (active) | 14.2% | 18% | 79% (active) | 21.6% | 3% | 87% (active) | 31.9% | 15% | 70% (active) | 38.8% | 3% | 85% (active) | 30.8% | 25% | 87% (active) | 26.9% |
| NC(=O)C1CCCN1C(=O)C1CCCN(Cc2ccc(CN3CCCC(C(=O)N4CCCC4C(N)=O)C3)cc2)C1 (centres undefined) | -1% | -5% | 91.5% (active) | 8% | 1% | 74.2% (active) | -10% | -11% | 74.4% (active) | -13% | 11% | 74.7% (active) | 16% | 13% | 78.8% (active) | -10% | -12% | 78.3% (active) |
| Nc1ccc(Oc2ccccc2)cc1 | 2% | 38% | 67.5% | -3% | 7% | 33.9% | -9% | 37% | 75.6% (active) | -1% | 1% | 1.2% | 0% | -18% | 25.4% | -3% | 28% | 54.8% |
| OC(c1ccccc1)(c1ccccc1)C1CCCCC1 | 14% | 97% (active) | 25.5% | 7% | 97% (active) | 1.7% | -4% | 98% (active) | 40.1% | -8% | 96% (active) | -5.35% | -13% | 97% (active) | 5.95% | 2% | 97% (active) | 9.9% |
| COc1ccc(C2NCc3c(sc4c3CCCC4)-n3cccc32)cc1 (centres undefined) | -4% | 43% | 57.1% | -2% | 31% | 11.8% | -13% | 84% (active) | 93.2% (active) | -5% | 53% | 57.9% | 0% | 54% | 18.7% | -7% | 87% (active) | 77% (active) |
| Cc1ccc(-c2ccccc2)n1-c1cc(Cl)ccc1O | 12% | 99% (active) | 99% (active) | 4% | 99% (active) | 99.2% (active) | -1% | 99% (active) | 99.2% (active) | 8% | 99% (active) | 97.9% (active) | 0% | 99% (active) | 99% (active) | 10% | 99% (active) | 99.1% (active) |
| CC(C)NC(=O)OCCN=C1c2ccccc2CCc2ccccc21 | -17% | 95% (active) | 76.4% (active) | -32% | 96% (active) | 78.8% (active) | -46% | 89% (active) | 77.5% (active) | -26% | 60% | 61.5% | -62% | 97% (active) | 81.5% (active) | -11% | 95% (active) | 68.8% |
| CCOC(=O)c1ccc(C(C)C)cc1 | 3% | 96% (active) | 40.5% | 3% | 100% (active) | 79.6% (active) | 3% | 94% (active) | 55.5% | -1% | 97% (active) | 21.6% | 4% | 99% (active) | 84.3% (active) | 4% | 96% (active) | 62.1% |
| CCCCCNC(=O)C1C(=O)N(CCCCC)C(=O)/C1=N\N (centres undefined) | -1% | -1% | -5% | -3% | 2% | 29.8% | 2% | 3% | 1.7% | 1% | -3% | 79.7% (active) | 5% | -3% | 30.8% | -1% | -4% | -13.5% |
| CC1=C(C)C(=O)C2=C(OCCCO2)C1=O | -9% | -12% | -6.55% | 9% | -19% | -21.1% | -2% | 11% | -0.8% | -21% | 5% | 5.35% | -13% | -19% | 48.8% | -24% | -19% | 10% |
| CCN(CC)C(=S)N/N=C(\C)c1cccc(C)n1 | 84% (active) | 100% (active) | 88.7% (active) | 82% (active) | 99% (active) | 91.7% (active) | 62% | 99% (active) | 85.3% (active) | 82% (active) | 99% (active) | 89.4% (active) | 87% (active) | 99% (active) | 88.9% (active) | 81% (active) | 99% (active) | 85.8% (active) |
| O=C(OC1=C(Br)C(=O)c2ccccc2C1=O)c1ccccc1 | 13% | 99% (active) | 74.5% (active) | 31% | 99% (active) | 60.2% | 32% | 98% (active) | 66.3% | 4% | 58% | -17% | 12% | 89% (active) | 12.1% | 38% | 98% (active) | 51.2% |
| O=C1c2cccc(NCCNCCO)c2C(=O)c2cccc(NCCNCCO)c21 | 18% | 58% | -10.3% | -8% | -8% | 7% | 17% | 13% | 31% | 24% | 32% | 15.4% | 15% | 22% | 45.1% | 8% | 15% | 8.2% |
| Cc1c[nH]c2nc(C)n(-c3ccccc3)c(=N)c12 | -1% | 2% | 6.1% | 1% | -3% | 16.5% | -3% | 3% | 2.5% | 2% | -8% | 38% | -3% | -3% | -6.85% | -2% | -2% | 8.65% |
| CCCCCCCCNc1nc(Cl)nc2c1cnn2C | 2% | 40% | 0.3% | -1% | 59% | -17.9% | 3% | 68% | 24.2% | -4% | 62% | -10.6% | -5% | 80% (active) | 42.4% | 12% | 84% (active) | 45.5% |
| O=C(CN1CCCC1)Nc1nc(-c2ccc(Cl)cc2)cs1 | 55% | 69% | 50.5% | 37% | 53% | 35.7% | 54% | 87% (active) | 67.5% | 39% | 57% | 48.3% | 45% | 88% (active) | 67.6% | 65% | 82% (active) | 64.2% |
| Cn1cnc([N+](=O)[O-])c1S | 2% | 1% | -4.8% | -2% | 9% | 16.2% | 0% | -2% | 8.45% | -5% | 13% | 44% | 0% | 3% | -0.8% | 1% | 9% | 21.6% |
